We go through 40 compounds from PubChem BioAssay (NCI).

This is part of a sample that, as a whole, favours compounds with a hit. Of some 79,000 tested, about 15% had one in any assay. Calls of active or inactive are those of the source. No stated cut-off is given here; in the data, active means growth inhibition above about 70%; inactive means the rest.

The first experiment in a line: NCI Yeast Anticancer Drug Screen. Data for the rad50 strain (AID 155).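 Further: 0% = growth of vehicle-only cultures of the same strain.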 Particulars: S. cerevisiae rad50 strain growth inhibition; at 50.0 µM; hits give high values. Summed up:
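Compounds were tested on a yeast strain with an engineered DNA damage repair alteration; the reported value is growth inhibition normalised to vehicle treatment.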
With `COc1ccc(-c2cc(=O)c3cc(C)c(C)c(C(=O)O)c3o2)cc1`, the growth inhibition was -10.5% (inactive). Regarding `Cc1ccc(S(=O)(=O)/N=C2\CCN(S(=O)(=O)c3ccccc3)N2S(=O)(=O)c2ccc(C)cc2)cc1`, the growth inhibition is 17.6% (inactive).

Regarding `COc1cc(/C=C(\OC(C)=O)c2ccc3c(c2)OCO3)cc(OC)c1OC`, the growth inhibition is -5% (inactive).

On to `Cc1cccc(C)c1NC(=O)Oc1ccc(Cl)cc1Cc1ccccc1`, for which the growth inhibition is 98.5% (active). Same read-out and setting: in the case of `CC1CCCCC12COC(O)CO2` (centres undefined) it was -22.5% (inactive); in that of `Nc1cccc(OCC2CCCN3CCCCC23)c1` (centres undefined), 20% (inactive); in that of `CCCCCCC(=O)/C=C/c1cc(Cl)cc(Cl)c1OCOC`, 35% (inactive). Same read-out and setting: the result for `CC1(c2ccccc2)CCCCC1OC(N)=O` (centres undefined) reads 4.3% (inactive); that for `O=C(OCC(OC(=O)c1ccccc1)C(OC(=O)c1ccccc1)C(OC(=O)c1ccccc1)c1nn[nH]n1)c1ccccc1` (centres undefined), 73% (active). In the case of `COC(=O)/C(C)=C/C=C/C(C)C(O)C(C)C1OC(CC(OC)OC)C(C)C(O)C1C` (centres undefined), the growth inhibition is 28.9% (inactive). Regarding `CCOC(=O)c1cc2cc(C)cc(C(=O)c3ccc([N+](=O)[O-])cc3)c2[nH]1`, the growth inhibition was 15.1% (inactive).

Consider `CC(C)N1CC2CC(CN(C(=O)c3ccc(Cl)cc3)C2)C1`, for which the growth inhibition was -30.4% (inactive). Still for that read-out and setting: the result for `CC(C)C(NC(=O)C1CSC(C)(C)N1C=O)C(N)=O` (centres undefined) reads -5.2% (inactive). Regarding `CCCOC(=O)/C=C/C(=O)N1CC(C)N(C(=O)/C=C/C(=O)OCCC)CC1C` (centres undefined), the growth inhibition was 3.85% (inactive).

Turning to `O=S(=O)(Nc1ccccc1C(O)c1ccccc1)c1ccccc1` (centres undefined), the growth inhibition was 35.5% (inactive). Still for that read-out and setting: in the case of `CCOC(=O)CCc1c(C)c2c(OC(C)=O)cc(OC(C)=O)cc2oc1=O` it was 31.6% (inactive); in that of `C/C(=C/c1ccccc1)C(=O)O`, -3.8% (inactive); in that of `O=C(O)Cc1cc2cccc([N+](=O)[O-])c2[nH]1`, 1.4% (inactive). The same measure, in the same setting: in the case of `NC(=O)N/N=C(\c1ccccc1)C1CCCCc2ccccc21` (centres undefined) it was 48.5% (inactive); in that of `ClCCCCC(Cl)(Cl)Cl`, 27.9% (inactive). On the same count and under the same terms, the result for `CS(=O)(=O)OC1C(OC(=O)c2ccccc2)COC(OCc2ccccc2)C1OS(C)(=O)=O` (centres undefined) reads -5.4% (inactive). As for `CCCCCc1cc(O)cc2c1Oc1cc(O)cc(C(=O)CCCC)c1C(=O)O2`, the growth inhibition is 4% (inactive). On the same count and under the same terms, in the case of `Cc1cc2nc(CC(O)c3nc4cc(C)c(C)cc4[nH]3)[nH]c2cc1C` (centres undefined) it was 6.9% (inactive); in that of `Clc1ccccc1-c1nnc(-c2cccc(-c3nnc(-c4ccccc4Cl)o3)n2)o1`, -1.65% (inactive).

`CCOc1cccc(/C=N/N=C2\C(=O)Nc3c(Cl)cc(Cl)cc32)c1O`: the growth inhibition is 22.2% (inactive). Still for that read-out and setting: in the case of `CCCC=Nc1ccccc1` it was 8.3% (inactive); in that of `CN1CC(O)C(C(=O)NC23CC4CC(CC(C4)C2)C3)C1` (centres undefined), 30.8% (inactive); in that of `CCCCCCCCCCN=C(N)CSSCC(N)=NCCCCCCCCCC`, 96.2% (active). The same measure, in the same setting: in the case of `O=C1NC2(CCCCC2)C(=O)N1CCN1C(=O)NC2(CCCCC2)C1=O` it was 6.7% (inactive); in that of `COc1cc(C(OC(C)=O)OC(C)=O)c(Cl)cc1OC(C)=O`, 5.5% (inactive). On the same count and under the same terms, in the case of `COC1=CC(=O)C(=O)C=C1C(C)(C)C` it was 49.2% (inactive); in that of `N#CCCC(=O)O`, 17.6% (inactive). Consider `O=C(Nc1ccccc1C(=O)O)C(=O)C(C(=O)c1ccccc1-c1ccccc1)C1OC(=O)c2ccccc21` (centres undefined), for which the growth inhibition is 26.1% (inactive). Still for that read-out and setting: in the case of `O=S1(=O)c2ccccc2NC(c2ccc3ccccc3c2)CC1c1ccccc1F` (centres undefined) it was -25.3% (inactive); in that of `Cc1nc(N)sc1C(=O)/C=C/c1ccc([N+](=O)[O-])cc1`, 16.2% (inactive); in that of `CCC(C)(O)C#CC#CC(C)(O)CC` (centres undefined), 17.2% (inactive). On the same count and under the same terms, the result for `COc1ccc(OC)c(NC(=O)C(=O)C(C(=O)c2ccccc2F)C2OC(=O)c3ccccc32)c1` (centres undefined) reads -15.6% (inactive). Same read-out and setting: in the case of `C[C@@]12CCC(=O)c3coc(c31)C(=O)c1cc3c(cc12)C(=O)C=CC3=O` it was 92% (active); in that of `Clc1ccc(-c2nc(CSc3ccccn3)cs2)cc1`, 13.7% (inactive); in that of `O=C(O)C(CCl)(CCl)CCl`, 19.4% (inactive).

Another experiment in a line: NCI Yeast Anticancer Drug Screen. Data for the sgs1 mgt1 strain (AID 161).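 Further: 0% = growth of cultures given vehicle only.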 Particulars: S. cerevisiae sgs1 mgt1 strain, at 50.0 µM, hits give high values. The gist of the method: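 Test agents were incubated with a DNA-repair-mutant yeast strain. Growth was then read and compared against vehicle-treated controls.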
In the case of `COc1ccc(-c2cc(=O)c3cc(C)c(C)c(C(=O)O)c3o2)cc1`, the growth inhibition was -5.4% (inactive). Take `Cc1ccc(S(=O)(=O)/N=C2\CCN(S(=O)(=O)c3ccccc3)N2S(=O)(=O)c2ccc(C)cc2)cc1`: the growth inhibition was 14.3% (inactive).

Consider `COc1cc(/C=C(\OC(C)=O)c2ccc3c(c2)OCO3)cc(OC)c1OC`, for which the growth inhibition is 33.2% (inactive). The same measure, in the same setting: in the case of `Cc1cccc(C)c1NC(=O)Oc1ccc(Cl)cc1Cc1ccccc1` it was 99.6% (active); in that of `CC1CCCCC12COC(O)CO2` (centres undefined), -19.1% (inactive); in that of `Nc1cccc(OCC2CCCN3CCCCC23)c1` (centres undefined), 4.9% (inactive). As for `CCCCCCC(=O)/C=C/c1cc(Cl)cc(Cl)c1OCOC`, the growth inhibition was 25.1% (inactive).

`CC1(c2ccccc2)CCCCC1OC(N)=O` (centres undefined): the growth inhibition is -13.9% (inactive).

Turning to `COC(=O)/C(C)=C/C=C/C(C)C(O)C(C)C1OC(CC(OC)OC)C(C)C(O)C1C` (centres undefined), the growth inhibition is 9.75% (inactive). In the case of `CCOC(=O)c1cc2cc(C)cc(C(=O)c3ccc([N+](=O)[O-])cc3)c2[nH]1`, the growth inhibition is 30.6% (inactive).

For `CC(C)N1CC2CC(CN(C(=O)c3ccc(Cl)cc3)C2)C1`, the growth inhibition was -8.25% (inactive).

In the case of `CC(C)C(NC(=O)C1CSC(C)(C)N1C=O)C(N)=O` (centres undefined), the growth inhibition is 12.3% (inactive). Same read-out and setting: the result for `CCCOC(=O)/C=C/C(=O)N1CC(C)N(C(=O)/C=C/C(=O)OCCC)CC1C` (centres undefined) reads 9.6% (inactive); that for `O=S(=O)(Nc1ccccc1C(O)c1ccccc1)c1ccccc1` (centres undefined), 12.3% (inactive); that for `CCOC(=O)CCc1c(C)c2c(OC(C)=O)cc(OC(C)=O)cc2oc1=O`, 17.4% (inactive). On the same count and under the same terms, in the case of `C/C(=C/c1ccccc1)C(=O)O` it was -22% (inactive); in that of `O=C(O)Cc1cc2cccc([N+](=O)[O-])c2[nH]1`, 8.75% (inactive); in that of `NC(=O)N/N=C(\c1ccccc1)C1CCCCc2ccccc21` (centres undefined), 33.2% (inactive). The same measure, in the same setting: in the case of `ClCCCCC(Cl)(Cl)Cl` it was 10.4% (inactive). For `CS(=O)(=O)OC1C(OC(=O)c2ccccc2)COC(OCc2ccccc2)C1OS(C)(=O)=O` (centres undefined), the growth inhibition is -11.9% (inactive). As to `CCCCCc1cc(O)cc2c1Oc1cc(O)cc(C(=O)CCCC)c1C(=O)O2`, the growth inhibition was 8.6% (inactive). The same measure, in the same setting: in the case of `Cc1cc2nc(CC(O)c3nc4cc(C)c(C)cc4[nH]3)[nH]c2cc1C` (centres undefined) it was -5.1% (inactive). On the same count and under the same terms, the result for `Clc1ccccc1-c1nnc(-c2cccc(-c3nnc(-c4ccccc4Cl)o3)n2)o1` reads -6.55% (inactive); that for `CCOc1cccc(/C=N/N=C2\C(=O)Nc3c(Cl)cc(Cl)cc32)c1O`, 39.9% (inactive).

With `CCCC=Nc1ccccc1`, the growth inhibition was 14.5% (inactive). Still for that read-out and setting: the result for `CN1CC(O)C(C(=O)NC23CC4CC(CC(C4)C2)C3)C1` (centres undefined) reads 11.8% (inactive); that for `CCCCCCCCCCN=C(N)CSSCC(N)=NCCCCCCCCCC`, 97.1% (active); that for `O=C1NC2(CCCCC2)C(=O)N1CCN1C(=O)NC2(CCCCC2)C1=O`, -1.8% (inactive). The same measure, in the same setting: the result for `COc1cc(C(OC(C)=O)OC(C)=O)c(Cl)cc1OC(C)=O` reads 17.1% (inactive); that for `COC1=CC(=O)C(=O)C=C1C(C)(C)C`, 48.8% (inactive); that for `N#CCCC(=O)O`, 11.7% (inactive). Still for that read-out and setting: the result for `O=C(Nc1ccccc1C(=O)O)C(=O)C(C(=O)c1ccccc1-c1ccccc1)C1OC(=O)c2ccccc21` (centres undefined) reads 4.2% (inactive). In the case of `O=S1(=O)c2ccccc2NC(c2ccc3ccccc3c2)CC1c1ccccc1F` (centres undefined), the growth inhibition was -47% (inactive). On the same count and under the same terms, the result for `Cc1nc(N)sc1C(=O)/C=C/c1ccc([N+](=O)[O-])cc1` reads -15.7% (inactive). Turning to `CCC(C)(O)C#CC#CC(C)(O)CC` (centres undefined), the growth inhibition is 22.1% (inactive). For the compound `COc1ccc(OC)c(NC(=O)C(=O)C(C(=O)c2ccccc2F)C2OC(=O)c3ccccc32)c1` (centres undefined), the growth inhibition is -27.9% (inactive). `C[C@@]12CCC(=O)c3coc(c31)C(=O)c1cc3c(cc12)C(=O)C=CC3=O`: the growth inhibition is 93.2% (active).

Consider `Clc1ccc(-c2nc(CSc3ccccn3)cs2)cc1`, for which the growth inhibition is 49.5% (inactive).

Consider `O=C(O)C(CCl)(CCl)CCl`, for which the growth inhibition is 1.05% (inactive).
